# Source: PubChem BioAssay AID1359 (The Scripps Research Institute Molecular Screening Center, 2008)
# About 970 (0.44%) of roughly 220,000 compounds were called active. This is one part of a sample in which actives are shown more often than they occur. Unmarked numbers belong to inactive results. Rule as the data show it: active = activation above about 27%; inactive = the rest.
# Target: Neuropeptide Y receptor type 2 (Homo sapiens) (UniProt P49146)
# Experiment: human Y2 receptor positive modulation or activation – cell-based, primary screen (AID 1359);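 also: cells stimulated with NPY near EC25 plus isoproterenol at EC100; 0% = vehicle plus submaximal agonist and 100% = vehicle plus saturating agonist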
# Conditions: cells expressing NPY-Y2, potentiator/agonist read-out; at 3.6 µM; active compounds read high
# Neuropeptide Y receptor type 2 (Homo sapiens), sequence (P49146 whole entry, looked up): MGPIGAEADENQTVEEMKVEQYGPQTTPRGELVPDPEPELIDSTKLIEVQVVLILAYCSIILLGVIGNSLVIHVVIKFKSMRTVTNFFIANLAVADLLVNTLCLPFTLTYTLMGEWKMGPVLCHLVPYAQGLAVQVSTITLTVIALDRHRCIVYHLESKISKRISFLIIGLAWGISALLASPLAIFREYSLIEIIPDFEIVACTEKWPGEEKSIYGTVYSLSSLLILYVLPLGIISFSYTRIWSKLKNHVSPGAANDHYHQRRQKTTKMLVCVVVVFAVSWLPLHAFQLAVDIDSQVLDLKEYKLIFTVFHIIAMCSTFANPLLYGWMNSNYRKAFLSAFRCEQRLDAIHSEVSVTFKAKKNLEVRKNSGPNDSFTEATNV
row,SMILES,activation
1,O=C(NC1C2CC3CC(C2)CC1C3)c1ccc(N2CCNCC2)c([N+](=O)[O-])c1 (stereo unspecified),29.4%
2,CC(Nc1ccccc1)c1cccnc1 (stereo unspecified),40.2% (active)
3,O=S(=O)([N-]c1nc2ccccc2nc1-[n+]1ccc(Cc2ccccc2)cc1)c1ccc(Br)s1,-4%
4,CCCCOc1ccc(-c2ncc(C(=O)OCC)c(N)n2)cc1,-4.83%
5,CN(C)CCCN(C(=O)COc1ccccc1)c1nc2c(Cl)cccc2s1,-2.96%
6,Cc1ccc(C)c2c1cc(C)c1nnc(SCC(=O)Nc3cccc(C(=O)O)c3)n12,-10%
7,O=C(O)CCC(=O)Nc1nc2ccc([N+](=O)[O-])cc2s1,0.15%
8,Cc1noc(COc2ccccc2OCC(O)CNC(C)(C)C)n1 (stereo unspecified),102% (active)
9,Cc1ccccc1CSc1nnc(-c2ccccc2)c(=O)[nH]1,-5.69%
10,COc1ccccc1N1CCN(C(=O)CSc2ncnc3c2cnn3-c2ccc(C)c(C)c2)CC1,-4.38%
11,Cc1ccc(NC(=O)C(=O)NCc2ccc(/C=N/NC(=O)c3c(C)nc4cc(C)ccn34)o2)cc1,12.4%
12,O=C(c1c(Cl)cccc1Cl)N1CCN(c2cccc3[nH]ccc23)CC1,6.12%
13,CSc1ccc(NC(=O)/C=C/C(=O)O)cc1,-0.23%
14,CC(=O)OC(C(=O)NCCc1ccccc1)c1cccnc1 (stereo unspecified),-16.8%
15,O=C(NCc1ccccc1)c1ccc(S(=O)(=O)Nc2cccc(C(F)(F)F)c2)cc1,47.4% (active)
16,O=C(O)/C=C\C(=O)Nc1ccc(OCc2ccccc2)cc1,-1.76%
17,CC(=O)N(CCCN(C)C)c1nc2ccc(C)cc2s1,-1.74%
18,CCCCC(=O)Nc1cc(C)c2c(=O)oc3ccccc3c2n1,1.67%
19,Cn1nc(C(C)(C)C)c(NC(=O)c2sccc2Cl)c1C(C)(C)C,-3.45%
20,Cc1ccccc1/[N+]([O-])=C/c1ccncc1,-7.27%
21,Oc1ccc(/C=N/Nc2ccc(C(F)(F)F)cn2)cc1O,28.2% (active)

row,SMILES,activation
1,Cc1ccccc1OCC(O)CN1CCN(c2ccccn2)CC1 (stereo unspecified),17.9%
2,Cc1nccn1CC(=O)N/N=C/c1ccc(O)c(O)c1,-13.1%
3,Cc1ccc(S(=O)(=O)/N=C(\N)c2ccc(F)cc2)cc1,9.83%
4,CC(=O)c1cccc(NC(=O)Nc2ccc(C)cc2)c1,6.31%
5,Nc1c(-c2cccc(Cl)c2)cnn1-c1cccc([N+](=O)[O-])c1,43.3% (active)
6,CC(=O)c1ccc2c(c1)OCCOCCOc1ccc(C(C)=O)cc1OCCOCCO2,43.3% (active)
7,O=C(c1ccc2c(c1)OCO2)N1CCOCC1,7.94%
8,CCC(=O)c1ccc(N2CCN(C(=O)c3cc([N+](=O)[O-])ccc3F)CC2)c(F)c1,-2.53%
9,CCOC(=O)C1=C(N)N2C(=O)C(C)SC2=C(C(=O)OCC)C1c1cc(OC)c(OC)c(OC)c1 (stereo unspecified),-1.02%
10,O=C(NC(Cc1c[nH]c2ccccc12)C(=O)N/N=C/c1ccc(Br)cc1)c1cccs1 (stereo unspecified),17.2%
11,C/C(=C\c1ccco1)CN1CCC(N2CCC(C(=O)N3CCOCC3)CC2)CC1,-15.1%
12,COc1ccc2nc(Nc3nc4ccc(NC(C)=O)cc4s3)sc2c1,-3.69%
13,C/C(=N\NS(=O)(=O)c1ccc(Br)cc1)c1cccs1,2.42%
14,Oc1c(Cl)cc(Cl)c(Cl)c1Cc1c(O)c(Cl)cc(Cl)c1Cl,56.1% (active)
15,O=C(Nc1ccccc1)Nc1ccc(C(F)(F)F)cn1,4.92%
16,COc1ccc(C(C[N+](=O)[O-])n2nc(C)cc2C)cc1 (stereo unspecified),12.3%
17,OC(c1ccccc1)c1nccn1Cc1ccccc1 (stereo unspecified),3.61%
18,CC(=O)c1c(C)[nH]c(C(=O)COC(=O)c2cccc(S(=O)(=O)N(C)c3ccccc3)c2)c1C,10.4%
19,Cc1oc2cc([N+](=O)[O-])c(O)c([N+](=O)[O-])c2c1C(=O)c1ccc(Br)cc1,8.73%
20,O=C(Nc1ccc(N2CCOCC2)nc1)c1c(F)cccc1F,-10.2%
21,Cc1ccc(Nc2nc(CSc3nnc(-c4ccncc4)n3-c3ccccc3C)cs2)cc1,2.6%

row,SMILES,activation
1,COc1ccc(C(=O)C2CCCN(Cc3ccc4nonc4c3)C2)c(C)c1 (stereo unspecified),-20.8%
2,CCOc1ccc(S(=O)(=O)N(CC(=O)NCC(F)(F)F)Cc2ccco2)cc1,-4.11%
3,OC(COc1cccc2ccccc12)CN1CCN(c2ccccn2)CC1 (stereo unspecified),58.3% (active)
4,CC(=O)Nc1ccccc1OC(C)C(=O)N1CCC(C)CC1 (stereo unspecified),-7.73%
5,CCOC(=O)c1c(C)nc2c(c1C)c(=O)oc1ccccc12,-26.5%
6,Cc1cccc(OCC(O)CN2CCN(CCN3C(=O)c4cccc5cccc(c45)C3=O)CC2)c1C (stereo unspecified),30.4%
7,Cc1ccc(NC(=O)O/N=C/c2cccc([N+](=O)[O-])c2)cc1,-2.02%
8,Cc1cccc(-c2nc3c(c(SCC(=O)N4CCOCC4)n2)CCCC3)c1,-7.06%
9,C#CCOCCOCCOCCNc1nc(N2CCN(C(=O)[C@H](Cc3ccc(O)cc3)n3cc(C(N)CC(C)C)nn3)CC2)nc(N2CCN(C(=O)[C@H](CCC(=O)O)n3cc(C(N)[C@H](C)CC)nn3)CC2)n1 (stereo partly specified),-9.15%
10,CCCCNC(=S)N/N=C1\CCCCc2ccccc21,2.42%
11,O=C(Nc1ccccc1)N1CCN(C2c3ccccc3-c3ccccc32)CC1,-13.1%
12,CC(C)NC(=O)NNc1c(Cl)cncc1Cl,-6.55%
13,CN(C)Cc1c(O)ccc2occ(C(O)c3ccccc3)c12 (stereo unspecified),92.7% (active)
14,CCOc1ccc(C(=O)NC2CCN(CC(=O)NCc3cccs3)CC2)cc1,13.5%
15,Cc1ccnc(NC(=O)C(C)N2C(=O)c3ccccc3C2=O)c1 (stereo unspecified),-9.95%
16,O=C(CC(=O)Nc1ccc(Cl)c(Cl)c1)N/N=C/c1ccc(O)cc1,7.69%
17,CN(Cc1ccccc1)C(=O)CCNC(=O)Cn1cnc2ccccc2c1=O,54.9% (active)
18,CC(C)OP(=O)(OC(C)C)C(Nc1ccccc1)c1cccc([N+](=O)[O-])c1 (stereo unspecified),-1.74%
19,Cc1ccc(NC(=O)CC(=O)Nc2ccc(C)cc2)cc1,-4.26%
